Laboratory results as given in PubChem BioAssay (Tox21).
Inconclusive results are not listed. Active and inactive are the calls of the source. Unless noted, the call rests on the fitted dose curve; in most records, active means well fitted curve in the direction sought with a large enough effect in the repeat runs; inconclusive means weak or mixed curves; inactive means no such curve, though single readings can be large; an effect the other way counts as inactive or inconclusive.

Columns and labels:
[1] = qHTS assay to identify small molecule antagonists of the estrogen related receptor (ERR) signaling pathway - cell viability counter screen (AID 1224818);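 further: series mostly up to about 46 µM; viability measured after 17.5 h of compound exposure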
In short: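 Quantitative high-throughput viability counter screen in ERR cells. Compounds (DMSO) incubated 17.5 h at 37 C; read-out was CellTiter-Fluor fluorescence.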

[2] = qHTS assay to identify small molecule antagonists of the estrogen related receptor signaling pathway with the pleiotropic PPARgamma coactivator (PGC) cell viability counter screen (AID 1224822; further: series mostly up to about 46 µM)
In short: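 Cytotoxicity in the PGC/ERR cell line is assessed with CellTiter-Fluor, read as fluorescence intensity 30 min after reagent addition, following 17.5 h compound treatment at 37 C.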

[3] = qHTS assay to identify small molecule agonists of the estrogen related receptor (ERR) signaling pathway (AID 1224820)
In short: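 Luminescence readout (One-Glo, 30 min RT) from NTP-supplied ERR cell line exposed to compounds for 18 h at 37 C. Cells seeded 2,000 per well and pre-incubated 6 h before pin-tool compound transfer.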

[4] = system: estrogen-related receptor alpha (ERRalpha) with PGC-1alpha coactivator, human; assay: qHTS assay to identify small molecule antagonists of the estrogen related receptor signaling pathway with the pleiotropic PPARgamma coactivator (PGC) (AID 1224821; calls by dose curve;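 further: series mostly up to about 46 µM; lower luminescence signal means antagonism of PGC/ERR signalling; nearly all actives have a fitted effect of over 50% in size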)
In short: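 PGC/ERR reporter cells; 6 h pre-incubation 37 C/5% CO2; pin-tool compound in DMSO, 18 h 37 C; One-Glo added, 30 min RT; luminescence read. qHTS antagonist mode.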

[5] = qHTS assay to identify small molecule agonists of the estrogen related receptor signaling pathway with the pleiotropic PPARgamma coactivator (PGC) (AID 1224823)
In short: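 Luminescence readout (One-Glo, 30 min RT) from PGC/ERR cell line treated 18 h at 37 C with pin-tool-delivered DMSO compound solutions; cells plated 6 h before dosing. Quantitative HTS format.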

[6] = qHTS assay to identify small molecule antagonists of the estrogen related receptor (ERR) signaling pathway (AID 1224819;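 further: luminescence from an ERR-driven luciferase reporter measured with One-Glo reagent; series mostly up to about 46 µM; nearly all actives have a fitted effect of over 50% in size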)
In short: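 ERR reporter cell line (NTP) plated at 2,000 cells/well, settled 6 h at 37C/5% CO2, then exposed to LOPAC compounds for 18 h at 37C. One-Glo luciferase luminescence read after 30 min at room temperature.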

Measured: Potency

CO[C@H]1CC=C2CCN3CCC4=C(CC(=O)OC4)[C@]23C1
inactive: [1] | [2]

Nc1cc2c(ncn2CCOCP(=O)(O)O)c(=O)[nH]1
not listed: [6]
inactive: all other assays above

CN(N=O)c1cc(O)ccc1O
inactive: [1] | [6] | [2] | [5]

C[N+]1(C)C2CCC1CC(OC(=O)C(CO)c1ccccc1)C2 (stereo not drawn)
inactive: [1] | [2]

C[C@]12CCC3C(CC[C@H]4C[C@H](O)CC[C@]34C)C1CC[C@@H]2C(=O)CO (stereo partly drawn)
not listed: [6]
inactive: all other assays above

CC(=O)[C@H]1CCC2C3CC[C@H]4C[C@H](O)CC[C@]4(C)C3CC[C@@]21C (stereo partly drawn)
not listed: [6]
inactive: all other assays above

CC(N)Cc1c[nH]c2ccc(O)cc12 (stereo not drawn)
inactive: [1] | [6] | [3] | [2]

CN1CCc2cc(O)cc3c2[C@H]1Cc1ccc(O)c(O)c1-3
inactive: [1] | [3] | [4] | [5]

[Cl-].[Cl][Pt].[NH2-].[NH2-].c1ccncc1
inactive: [1] | [2]

CC(N)Cc1c[nH]c2ccc(OCc3cccs3)cc12 (stereo not drawn)
not listed: [2]
inactive: all other assays above
